# Inconclusive results are not listed. Calls of active or inactive are those of the source. Calls come from the whole dose curve; as a rule, active = well fitted inhibition curve with a large enough effect; inconclusive = small, poorly fitted or top-dose-only effect; inactive = no such curve, though single readings can be large or run the other way.
# Test: Acumen qHTS Assay for Inhibitors of the mTORC1 Signaling Pathway in MEF (Tsc2-/-, p53-/-) Cells: Hit Validation;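 note: phospho-rpS6 Ser235/236 immunofluorescence normalized to propidium iodide cell count; nearly all actives have a fitted effect of over 65% in size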;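 for activity change, negative = inhibition: cells exposed to compound for 24 hours; plate controls were DMSO for no effect and 7.5 nM rapamycin control for full effect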
# Conditions: Acumen imaging; activity change, negative = inhibition: at 37.3 µM (top of the series)
# Potency is the fitted concentration of half-maximal effect.
Structure (SMILES),"activity change, negative = inhibition",Potency
Cc1cccc(N(C)S(=O)(=O)c2ccc(-c3cc(C)no3)s2)c1,-13.9%,–
Cn1nc(-c2ccc(OCC(=O)Nc3ccccc3)cc2)c2ccccc2c1=O,-11.2%,–
CN(Cc1ccccc1)C(=O)CSc1c2c(nc3ccc(Cl)cc13)CCCC2,9.63%,–
COc1cc(NC(=O)CSc2ccc(-c3ccccn3)nn2)cc(OC)c1,-6.23%,–
COc1cc(OC)cc(C(=O)NCCc2csc(-c3cccc(C)c3)n2)c1,-7.07%,–
CC(C)Cc1ccc(S(=O)(=O)N2CCC(c3ccncc3)CC2)cc1,–,4.65 µM (active)
COc1ccc(CNC(=O)C2CCN(c3nc4ccc(C)cc4[nH]3)CC2)cc1,22.4%,–
COc1ccc(N2CCN(C(=O)C(C)n3nc(C)c4sc5ccccc5c4c3=O)CC2)cc1 (stereo not drawn),1.14%,–
COc1ccc(NS(=O)(=O)c2ccc(-n3cccn3)cc2)cc1OC,-78.8%,–
CCN(CC)CCNC(=O)c1ccc(Cn2c(=O)c3cccn3c3cccnc32)cc1,-24.3%,–
Cc1cc(C)cc(Nc2cc(C(=O)NCCCN(C)C3CCCCC3)c3ccccc3n2)c1,-88.5%,–
CC(C)CS(=O)(=O)c1oc(-c2ccc(F)cc2)nc1S(=O)(=O)c1ccccc1,-152%,–
CCOCc1cc(CN2CCN(c3ccccc3OC)CC2)c(O)c2ncccc12,–,5.21 µM (active)
CS(=O)(=O)c1ncc(Cl)c(C(=O)N(Cc2ccc(Cl)cc2)Cc2ccco2)n1,-102%,–
Cc1ccc(-c2nnc(C3CCN(S(=O)(=O)c4ccc(C)c(C)c4)CC3)o2)cc1,-7.22%,–
COC(=O)c1ccccc1NC(=O)c1nc(S(=O)(=O)Cc2cccc(C)c2)ncc1Cl,–,4.14 µM (active)
O=C(c1ccco1)n1nc(-c2ccc(Cl)cc2)nc1NCc1ccccc1,-47.3%,–
CCOc1ccc(S(=O)(=O)N(C(C)=O)c2ccc3oc(C)c(C(=O)OC)c3c2)cc1,-69.9%,–
COc1ccc(CNC(=O)c2nc(S(=O)(=O)Cc3ccccc3)ncc2Cl)cc1,-99.8%,–

Structure (SMILES),"activity change, negative = inhibition",Potency
CC(=O)C1=C(c2ccc(Cl)c(Cl)c2)N(C(C)=O)n2cnnc2S1,–,5.21 µM (active)
CCOC(=O)Cc1ccc(NC(=O)n2ncc3cc(Cl)ccc32)cc1,–,8.26 µM (active)
CCN(CCCNC(=O)c1cc2c(=O)[nH]c3ccc(C)cc3c2s1)Cc1ccccc1,-139%,–
COc1cc(Cl)c(C)cc1NC(c1ccccc1)c1nnc(-c2ccccc2Cl)o1 (stereo not drawn),-9.11%,–
Cc1cccc(CS(=O)(=O)c2ncc(Cl)c(C(=O)NCc3ccccc3)n2)c1,-111%,–
CCS(=O)(=O)c1ncc(Cl)c(C(=O)N(Cc2ccccc2)Cc2ccco2)n1,–,5.21 µM (active)
Cc1ccc2c(c1)C(=O)C(=O)N2Cc1ccc(OC(C)C)cc1,–,0.0736 µM (active)
CCCCN(C)CCNC(=O)C1CCN(c2nc3ccc(CC)cc3s2)CC1,-90.7%,–
CCCCOc1ccccc1C1CC(=O)Nc2ccc3ccccc3c21 (stereo not drawn),-10.2%,–
O=C(Nc1ccccc1)N(Cc1cccc(Cl)c1)c1ccccn1,14.8%,–
CCc1ccc(S(=O)(=O)N(C(=O)c2ccncc2)c2ccc3oc(C)c(C(=O)OC)c3c2)cc1,–,11.7 µM (active)
O=C(Nc1ccc(Cl)cc1)c1cc(S(=O)(=O)N2CCCc3ccccc32)ccc1F,-18.3%,–
CCOC(=O)c1c(NC(=O)c2ccc(S(=O)(=O)N(CCOC)CCOC)cc2)sc2c1CC(C)(C)NC2(C)C,–,8.26 µM (active)
CCOc1ccc(-c2nc(SCC(=O)c3ccccc3)n[nH]2)cc1,-131%,–
COc1ccc(C2CC(=O)c3c([nH]c(C(=O)OC4CCCCCC4)c3C)C2)cc1OC (stereo not drawn),8.05%,–
CCN1CCOC(=O)C1CC(=O)Nc1cccc(OC)c1 (stereo not drawn),-21.3%,–
O=C(NCc1ccccc1)c1nc(S(=O)(=O)Cc2ccccc2)ncc1Cl,–,5.85 µM (active)
O=C(CCS(=O)(=O)c1nc(-c2cccs2)cc(C(F)(F)F)n1)Nc1cccc(O)c1,-112%,–
Nc1nnc(SCC(=O)Nc2cccc(F)c2)s1,16.3%,–

# — PubChem BioAssay AID651784 (National Center for Advancing Translational Sciences (NCATS), 2012)
